In the library only some 4.1% were active in any assay of this set; here they are far more common.
NLRP3 yeast inh: blocks the NALP3 inflammasome reconstituted in yeast; Yeast reconstituted NLRP3/ASC/caspase-1, beta-gal luminescence, 24 h; inhibition, % at 10 µM; 330,000 tested, 0.39% active; AID 2825;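 active means inhibition of 50% or more; inactive means inhibition below 50%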;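 further: plate controls were induced DMSO wells for no effect and uninduced yeast grown without galactose for full effect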
TIM10 inh: growth inhibitors of TIM10 yeast strain. AID 463195. 330,000 tested, 1.4% active. inhibition, % at 10 µM. S. cerevisiae TIM10 strain growth, BacTiter-Glo luminescence, 24 h;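 active means inhibition of 40% or more at the single tested concentration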;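 further: wild-type TIM10 isogenic control strain grown at permissive 25 °C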
tim23-1 inh: growth inhibitors of tim23-1 mutant yeast | AID 463212 | S. cerevisiae tim23-1 growth, BacTiter-Glo luminescence, 24 h | inhibition, % at 20 µM | 330,000 tested, 1.3% active;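 active means growth inhibition of the mutant yeast at or above 50%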;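 further: temperature-sensitive mutant grown at 25 °C; plate controls were DMSO-treated mutant yeast for no effect and medium wells lacking yeast for full effect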
tim10-1 inh: inhibits growth of tim10-1 mutant yeast | S. cerevisiae tim10-1 ts strain growth, BacTiter-Glo, 24 h | inhibition, % at 20 µM | 330,000 tested, 2.2% active | AID 463190;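 active means inhibition of at least 40%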;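 further: mutant grown at 25 °C; 0% = DMSO wells with yeast and 100% = wells holding no yeast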
PfHsp90 yeast 2: inhibits growth of yeast expressing Plasmodium falciparum Hsp90; S. cerevisiae expressing PfHsp90, BacTiter-Glo ATP, 48 h; yeast lacking PDR1 and PDR3 efflux regulators; inhibition, % at 9.4 µM; 310,000 tested, 0.32% active;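 active means every replicate shows inhibition above about 80%, whatever the replicate mean, limit read from the data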;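 further: 0% = DMSO neutral controls and 100% = 20 µM radicicol positive controls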
NALP1 inh: NALP1 inhibition; AID 2071; inhibition, % at 10 µM; 280,000 tested, 0.61% active; S. cerevisiae NALP1/ASC/caspase-1 growth, X-gal OD620, 72 h; in the data active means inhibition mostly above about 24%, no sharp cut-off; inactive means mostly below about 32%
tim10-1 conf: tim10-1 yeast growth inhibition, confirmed | shares compounds with tim10-1 inh | S. cerevisiae tim10-1 ts strain growth, BacTiter-Glo, 24 h | inhibition, % at 20 µM | 7,400 tested, 56% active;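 active means inhibition of yeast growth at or above a set limit in either of two repeat tests at 20 µM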;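 further: tim10-1 mutant grown at permissive 25 °C to find synthetic lethal compounds; 0% = DMSO yeast wells and 100% = medium wells without yeast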
tim10 confirm: TIM10 yeast growth inhibition, confirmed. shares compounds with TIM10 inh. S. cerevisiae tim10 strain growth, BacTiter-Glo luminescence, 24 h. 4,600 tested, 63% active. AID 463215. inhibition, % at 10 µM;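 active means inhibition of yeast growth at or above a set limit in either of two replicates at 10 µM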;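 further: this counterscreen used the strain with wild-type TIM10; 0% = yeast with DMSO and 100% = medium wells lacking yeast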
The depositor's hits bear a star; · = no result shown.

SMILES	NLRP3 yeast inh	TIM10 inh	tim23-1 inh	tim10-1 inh	PfHsp90 yeast 2	NALP1 inh	tim10-1 conf	tim10 confirm
NC(=S)Nc1cccc2cc3ccccc3cc12	26	40*	44	40*	7	15	26	32*
CCOc1cc(C(=O)O/N=C(\N)c2ccc([N+](=O)[O-])cc2)cc(OCC)c1OCC	0	46*	16	61*	-15	0	49*	42*
COCCn1c(N)c(N(Cc2ccccc2)C(=O)CSCC(=O)Nc2ccc(C)cc2)c(=O)[nH]c1=O	12	4	19	19	·	·	·	·
O=C(Cc1ccccc1)NCC(=O)N1CCN(c2ccccc2)CC1	6	-1	9	2	7	5	·	·
CCCOC(=O)/C(=C\c1ccc([N+](=O)[O-])o1)NC(=O)c1ccccc1	5	54*	42	56*	12	8	47*	-8
CCCN(C(=O)c1cc(S(=O)(=O)N(C)c2ccccc2OC)ccc1C)C1CCS(=O)(=O)C1 (centres undefined)	·	·	·	·	-9	·	·	·
CCCC[C@@H]1CNCCN1CCc1cc(C(F)(F)F)cc(C(F)(F)F)c1	22	-2	-4	10	0	·	·	·
Cc1ccc(C2Oc3ccccc3C3=C2C(c2cccs2)n2ncnc2N3)cc1 (centres undefined)	9	45*	48	42*	-28	14	26	16
CCCc1cc(N2CCCC2)n2nc(C)c(-c3ccccc3)c2n1	28	51*	46	47*	·	32	23	19
CC(C)[C@@H]1CC[C@@H](C)c2c(-c3ccccc3)n[nH]c21	31	46*	47	40*	6	-10	21	49*
O=S(=O)(NCCNc1ncc(C(F)(F)F)cc1Cl)C(F)(F)F	-11	45*	47	55*	8	-6	46*	13
CC(C)c1ccc(/C=C(\c2nc3ccccc3[nH]2)S(=O)(=O)c2ccccc2)cc1	16	46*	45	54*	-9	26	47*	37*
COc1ccc(-c2sc3ccccc3c2/C=C/c2ccc(OC)c(OC)c2)cc1	15	10	27	4	6	·	·	·
N=C(N)N=Nc1c(O)[nH]c2ccc(Br)cc12	8	7	1	3	5	10	·	·
CCOc1ccc(C(=O)N2CCN(c3cccc(C)c3C)CC2)cc1	4	42*	43	45*	·	-15	33*	32*
CCCC(O)(c1ccc(OC)cc1)C(CN1CCOCC1)c1ccc(Cl)cc1 (centres undefined)	12	-1	19	24	3	14	·	·
CC1Cc2ccccc2N1C(=S)NC(=O)c1ccc(Cl)cc1Cl (centres undefined)	30	50*	45	44*	-5	12	46*	-7
COc1ccc(S(=O)(=O)N2CCCCC2)cc1NC(=O)C1CC1C (centres undefined)	0	15	18	19	0	·	·	·
Oc1ccc(C(=S)N2CCN(c3cccc(Cl)c3)CC2)cc1	9	54*	25	41*	-4	-1	53*	48*
O=C(CSc1n[nH]c(=O)n1-c1cccnc1)Nc1ccccc1Cl	13	10	5	1	-15	5	·	·
COCc1ccc(-c2c(-c3cc(OC)cc(OC)c3)oc(=O)c3cc(OC)c(OC)cc23)cc1	15	-2	29	13	-2	·	·	·
CCOC(=O)C(=Cc1ccc(-n2ccnc2)cc1)C(=O)OCC	49	64*	38	73*	-7	16	74*	69*
CCc1ccc(-c2cn(C3CCCCC3)c(=S)[nH]2)cc1	21	53*	46	45*	4	0	46*	56*
COc1cc(/C=N/NC(=O)C(=O)/C=C2\NC3(CCCC3)Cc3ccccc32)ccc1O	-10	47*	45	52*	-26	-17	22	4
CCn1c(C)c(/C=N/Nc2nc3ccccc3s2)c2ccccc21	3	43*	21	48*	·	-2	25	27
SMILES	NLRP3 yeast inh	TIM10 inh	tim23-1 inh	tim10-1 inh	PfHsp90 yeast 2	NALP1 inh	tim10-1 conf	tim10 confirm
Cc1nn(-c2ccccc2)c(C)c1C(=O)OC(C)C(=O)NC1CCCCC1C (centres undefined)	7	9	20	20	-28	·	·	·
COC(=O)C1CCN(C(=O)c2sc3nc(-c4ccccc4)cn3c2C)CC1	12	43*	40	48*	·	-7	38*	26
O=C(Nc1ccc(Cl)cc1)N(Cc1cccs1)Cc1cccs1	10	57*	47	47*	2	10	41*	-17
O=C(CNS(=O)(=O)c1ccc(Br)s1)NCc1ccccc1	18	16	3	-6	3	10	·	·
Cc1ccc(C2=NN(C(=O)CCCC(=O)O)C(c3ccc4c(c3)OCO4)C2)cc1 (centres undefined)	12	2	6	-8	-1	17	·	·
Cc1ccc2c(c1)c1n[nH]c(=S)nc1n2CCc1ccccc1	9	41*	28	46*	-1	-2	0	38*
O=C(COC(=O)c1ccc2ncsc2c1)Nc1ccccc1Br	15	-10	21	-14	0	·	·	·
COc1ccc(-c2nn(-c3ccccc3)cc2C(=O)NC(=S)N2CCOCC2)cc1OC	13	16	11	19	·	·	·	·
Cc1cc(NC(=O)C2CC2)ncc1NC(=O)C12CC3CC(CC(C3)C1)C2	16	48*	48	54*	30	14	40*	-21
CCN1C(=O)/C(=C/N(C(C)=O)c2ccccc2)N(c2ccccc2)C1=S	46	50*	29	45*	2	13	42*	-39
CCS(=O)(=O)Nc1ccc(C2=NN(S(=O)(=O)CC)C(c3cccs3)C2)cc1 (centres undefined)	1	-5	7	12	3	-7	·	·
COc1ccc(CCn2c(C)cc(C(=O)CN3C(=O)C(=O)N(C4CCCC4)C3=O)c2C)cc1OC	18	10	14	13	18	·	·	·
COC(C/C=C\C(=O)COCc1ccccc1)OC	12	20	18	37	·	·	·	·
CCc1c(C)nc2cc(-c3ccc(OC)c(OC)c3)nn2c1N1CCCC1	29	42*	49	41*	-14	23	-1	21
COc1ccc(C(=O)C2CCCN(Cc3cc(C)c(O)c(C)c3)C2)c(OC)c1 (centres undefined)	6	10	14	3	-17	29	·	·
Cc1ccc(C(CC(=O)N2CCCC2)c2ccccc2)c(O)c1C (centres undefined)	21	72*	32	41*	8	1	14	33*
